This note sets out measurements from PubChem BioAssay AID652104 (National Center for Advancing Translational Sciences (NCATS), 2013).

The campaign covered roughly 410,000 compounds. About 7,200 (1.8%) were called active. A call without a number means that no potency is given here. Not shown: some 7% with an inconclusive outcome. The full list was thinned out, with actives kept by preference. A number with no mark means an inactive call. The call rests on the fitted dose curve; in most records, active means well fitted activation curve with a large enough effect; inconclusive means small, poorly fitted or top-dose-only effect, or another doubt; inactive means no such curve, though single readings can be large or run the other way.
Potency means the concentration at half of the fitted maximal effect.

The assay is described as follows: qHTS of TDP-43 Inhibitors. Further: nearly all actives have a fitted effect of over 50% in size. The conditions noted are these: TDP-43 expressing yeast growth rescue, BacTiter-Glo, 24 h; series mostly up to 46.1 µM. The method, boiled down:
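Cell-based yeast growth screen: TDP-43 expression induced in galactose, inoculum OD600=0.02 after raffinose pregrowth to mid-log. Read-out BacTiter-Glo luminescence at 24 hr, 30 deg C; inhibition of toxicity seen as signal increase.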
A general note: Quantitative high-throughput screening tests each substance at several concentrations.
Consider `O=C(COc1ccccc1)Nc1nonc1NC(=O)COc1ccccc1`, for which the Potency result was “inactive”.

As to `CC(C)(CNC(=O)Cc1ccc(Cl)cc1Cl)N1CCOCC1`, the Potency result is “inactive”.

For the compound `CCOC(=O)c1cnc2c(C)cc(C)cc2c1Nc1ccc(N2CCOCC2)cc1`, the Potency result was “inactive”.

Consider `COc1ccccc1N1CCN(C(=O)c2cc3c(-c4ccc(Cl)cc4)nn(C)c3s2)CC1`, for which the Potency was 35.5 µM (active).

Regarding `Cc1cc(OC(=O)c2ccccc2)c([N+](=O)[O-])c(=O)[nH]1`, the Potency entry was “inactive”.

On to `COc1ccccc1N1CCN(C(=O)CSc2ncnc3c2cnn3-c2ccc(C)c(C)c2)CC1`, for which the Potency result is “inactive”.

As for `COc1ccc(CN2CN(C(C)C)CSC2=S)cc1`, the Potency result was “inactive”.

Turning to `COc1ccc(Nc2cc(Cl)ccc2C(=O)O)cn1`, the Potency was 10 µM (active).

Take `Cc1cccc(N2CCN(C(=O)CCSCc3ccccc3F)CC2)c1C`: the Potency was 20 µM (active).

Consider `Cc1ccc(Cl)cc1N(C)C(=O)Cn1nc(Cc2cccnc2)c2ccccc2c1=O`, for which the Potency result is “inactive”.

Take `CCN(C(=O)CSc1ncnc2c1cnn2-c1ccccc1)C1CCS(=O)(=O)C1` (stereo not drawn): the Potency entry is “inactive”.

With `Cc1ccc(-c2nnc(SCc3ccccc3C)o2)cc1`, the Potency result was “inactive”.

Take `Brc1ccc(C2=CC(c3ccco3)n3ncnc3N2)cc1` (stereo not drawn): the Potency was 12.6 µM (active).

In the case of `CCOc1ccc(OCC)c(NC(=O)c2cc(C)nc3c2c(C)nn3-c2cccc(Cl)c2C)c1`, the growth rescue (activation) is 19.8% [at 9.22 µM].

Turning to `CCOc1cc(/C=N/n2cnnc2)c(Br)cc1O`, the Potency result is “inactive”.

`Cc1cccc(NS(=O)(=O)c2ccc([N+](=O)[O-])cc2)n1`: the Potency result was “inactive”.

Regarding `CS(=O)(=O)c1ccc(-c2nnc(NC(=O)c3ccc4c(c3)OCCO4)o2)cc1`, the Potency entry is “inactive”.

Regarding `COC(=O)c1c(NC(=O)c2cc(=O)c3c(C)cc(C)cc3o2)sc2c1CCCC2`, the Potency result is “inactive”.

As to `COc1ccccc1N1CCN(Cc2ccc(OC)c3ccccc23)CC1`, the Potency entry is “inactive”.

On to `COc1cccc(-c2nnc(NC(=O)c3ccc(S(=O)(=O)N(CC(C)C)CC(C)C)cc3)o2)c1`, for which the Potency entry was “inactive”.

On to `Cc1ccc2cccc(NC(=O)C(C)Oc3ccc(C)c(C)c3)c2n1` (stereo not drawn), for which the Potency entry is “inactive”.

Regarding `CCCS(=O)(=O)c1c(Nc2ccccc2C)sc(C(=O)c2ccccc2)c1N`, the Potency entry was “inactive”.

For `Cn1c(=O)c(C(=O)O)nn(-c2ccccc2)c1=O`, the Potency entry was “inactive”.

Consider `COc1ccc(C(=O)NC2(C(F)(F)F)NC(=O)N(CCCc3ccccc3)C2=O)c(OC)c1OC` (stereo not drawn), for which the Potency was 20 µM (active).

For the compound `Cc1ccccc1-n1nc(SCC(=O)O)sc1=S`, the Potency entry was “inactive”.

Take `COc1cccc(NC(=O)c2csnn2)c1`: the Potency entry was “inactive”.

As to `COc1ccc(CC(=O)N/N=C/c2cc([N+](=O)[O-])cc(Br)c2O)cc1`, the Potency is 6.31 µM (active).

On to `CC(C)C[C@@H]1Cc2[nH][nH]c(=O)c2[C@H](CCc2ccccc2)O1`, for which the Potency result is “inactive”.

In the case of `COCCCNC(=S)N1CCCC(c2nc3cc(C)c(C)cc3[nH]2)C1` (stereo not drawn), the growth rescue (activation) was -14.1% [at 0.397 µM].

With `Cc1ccc(CCNC(=O)C2CCN(c3nnc(-n4cccc4CNc4ccc(C)cc4)s3)CC2)cc1`, the Potency entry is “inactive”.

Regarding `COc1ccc([N+](=O)[O-])cc1NCC(=O)c1ccc(C)cc1`, the Potency result was “inactive”.

In the case of `COc1cc(C(c2c(NC(=O)c3ccco3)sc(C)c2C)N2CCOCC2)cc(OC)c1OC` (stereo not drawn), the Potency result is “inactive”.

As to `COC(=O)c1cc(NC(=O)c2sc3ccccc3c2Cl)cc(C(=O)OC)c1`, the Potency result is “inactive”.

Regarding `COC(=O)c1cnn(-c2ccc(C(=O)Nc3ccc(OC(F)(F)F)cc3)cc2)c1N`, the growth rescue (activation) was 12.1% [at 9.22 µM].

As to `O=[N+]([O-])c1cc(-c2nc(-c3ccccc3)no2)ccc1NCc1ccco1`, the Potency result was “inactive”.

As for `CCCn1c(C2CCCN2c2nc(-c3ccc(OC)cc3)cs2)nc2ccccc21` (stereo not drawn), the Potency result was “inactive”.

Regarding `COC(=O)c1scc(-c2ccccc2)c1S(=O)(=O)Nc1ccccc1`, the Potency is 12.6 µM (active).

As to `Cc1cc(C)c(NC(=O)c2cc3sc(Cl)cc3n2C)c(C)c1`, the Potency result was “inactive”.

`Cc1ccc(Nc2c(-c3ccc(Cl)cc3)nc3sccn23)c(C)c1`: the Potency was 25.1 µM (active).

Turning to `COc1ccccc1CNC(=O)NCc1noc2ccc(C)cc12`, the Potency result is “inactive”.

As for `Cc1cccc(-n2ncc(C(=O)N3CCC(C)CC3)c2C2CCN(C(=O)OC(C)(C)C)CC2)c1`, the Potency entry was “inactive”.

Regarding `O=C(CO/N=C/c1ccccc1OC(F)F)NC1CCCC1`, the growth rescue (activation) is 26.6% [at 9.22 µM].

`CC(=O)c1cccc(NC(=O)c2nc(-c3ccccc3)n(-c3cccc(C)c3)n2)c1`: the Potency is 22.4 µM (active).

Turning to `COc1cc(C(=O)N2CCC(c3ccncc3)CC2)cc(OC)c1OC`, the growth rescue (activation) is -21.7% [at 9.22 µM].

As for `COCCCNC(=O)c1c(NC(=O)c2cc(=O)c3cc(C)c(C)cc3o2)sc2c1CCCC2`, the Potency entry was “inactive”.

On to `CCC(=O)N1CCc2cc(S(=O)(=O)NC(Cc3ccccc3)C(=O)NCc3ccc(C)cc3)ccc21` (stereo not drawn), for which the Potency entry is “inactive”.

`CCOc1cc(C2C(C(=O)Nc3ccc(OC)cc3)=C(C)Nc3nc(SC)nn32)ccc1O` (stereo not drawn): the Potency entry was “inactive”.

As to `COC(=O)C1=CN(c2c(C)cc(C)cc2C)C(N)=C(C#N)C1c1cccc(F)c1` (stereo not drawn), the Potency is 22.4 µM (active).

In the case of `CCN(CCCNC(=O)c1cc(Nc2ccc(OC)cc2)nc2ccccc12)c1cccc(C)c1`, the Potency result was “inactive”.

Turning to `CCN(CC)CCNc1ncnc2c1cnn2-c1cc(Cl)ccc1C`, the Potency result was “inactive”.

Consider `COc1ccccc1CN1CCC(CNC(=O)c2cnn(-c3cccc(Cl)c3)c2C2CCN(C(=O)OC(C)(C)C)CC2)CC1`, for which the Potency result is “inactive”.

Consider `C/C(=N\N)c1c(-c2ccccc2)c2cc(Br)ccc2[nH]c1=O`, for which the Potency result is “inactive”.

With `COc1ccc(Br)cc1C1CC(=O)Nc2c1c(C)nn2-c1nc(C)cc(C)n1` (stereo not drawn), the growth rescue (activation) is 10.5% [at 9.22 µM].

In the case of `Cc1cc2oc(C(=O)N(Cc3ccc(Cl)cc3)Cc3ccco3)c(C)c2cc1Cl`, the Potency result is “inactive”.

For the compound `Cc1cc(-c2ccc(C)c(S(=O)(=O)N3c4ccccc4CC3C)c2)on1` (stereo not drawn), the Potency entry was “inactive”.

Regarding `Cc1ccc(SCC(=O)Nc2ccc3oc(-c4ccccc4C)nc3c2)cc1`, the Potency result is “inactive”.

Regarding `COc1ccc2c(c1)Cc1sc(NC(=O)c3ccccc3Br)nc1-2`, the Potency result is “inactive”.

In the case of `COc1ccc(OCCCn2c(C3CC(=O)N(c4ccc(F)cc4)C3)nc3ccccc32)cc1` (stereo not drawn), the Potency entry was “inactive”.

As for `O=C(O)c1ccc(NS(=O)(=O)c2cccc3nsnc23)cc1`, the Potency entry was “inactive”.

Consider `Cc1ccc(C)c(N2CCN(C(=O)C3CCC(CNS(=O)(=O)c4cccs4)CC3)CC2)c1` (stereo not drawn), for which the Potency entry was “inactive”.

`O=C(Nc1ccc(OC(F)(F)F)cc1)c1cc2c(=O)n3ccccc3nc2s1`: the Potency result is “inactive”.

As for `Cc1cc2ncn(CCCCOc3ccccc3)c2cc1C`, the Potency result was “inactive”.

Take `COc1ccc(CN2CCOC2=O)cc1OC`: the Potency result was “inactive”.

Turning to `CCn1c(CNS(=O)(=O)c2ccc(Cl)cc2)n[nH]c1=S`, the Potency entry is “inactive”.

For `O=C(Nc1cc(C(F)(F)F)ccc1Cl)c1nc2ccccc2nc1N1CCCCC1`, the Potency result is “inactive”.

For the compound `CCOC(=O)c1cccc(NC(=O)CCn2nnc3ccccc32)c1`, the Potency entry is “inactive”.

Take `COc1ccccc1CNC(=O)C(Cc1ccccc1)NS(=O)(=O)c1ccc2c(c1)oc(=O)n2C` (stereo not drawn): the Potency result was “inactive”.

In the case of `Cc1[nH]c2ccccc2c1-c1ccc(Cl)nn1`, the growth rescue (activation) was -8.17% [at 9.22 µM].

`CC(=O)Nc1ccc(NC(=O)C2CCCN2S(=O)(=O)c2cccc(C(F)(F)F)c2)cc1` (stereo not drawn): the Potency result is “inactive”.

For the compound `O=C(CNC(=O)OCc1ccccc1)Oc1cc2oc(=O)cc(-c3ccccc3)c2cc1Cl`, the Potency was 7.08 µM (active).

Take `Nc1ccccc1Sc1cc(Cl)nnc1Cl`: the Potency was 12.6 µM (active).

On to `CN(C(=O)CSc1nc2ccc(NC(=O)COc3ccccc3)cc2s1)c1ccccc1`, for which the Potency result was “inactive”.

`O=C(NCc1ccc2c(c1)CCN2C(=O)c1ccccc1)c1ccccc1`: the Potency entry was “inactive”.

As for `Cc1cc(OC(=O)c2ccc(OC(C)C)cc2)c([N+](=O)[O-])c(=O)[nH]1`, the Potency was 22.4 µM (active).

As to `S=c1[nH]nc2c3c4c(sc3ncn12)CCCC4`, the Potency is 4.47 µM (active).

`O=C(CCSc1ccccc1)N1CCN(c2ccccc2F)CC1`: the growth rescue (activation) was -9.85% [at 9.22 µM].

For `Cc1cccc(C2CC(=O)Oc3c2c(=O)n(C)c2ccccc32)c1` (stereo not drawn), the Potency entry is “inactive”.

For `Cc1cc2ccccc2n1CCNC(=O)COc1ccc2ccccc2c1`, the Potency was 35.5 µM (active).

Regarding `COc1ccc(-c2nc3ccc(Br)cn3c2Cc2ccc(C)cc2)cc1OC`, the Potency is 15.8 µM (active).

As to `Cc1ccc2oc(=O)c3cnn(CC(=O)N4CCN(c5cccc(Cl)c5)CC4)c3c2c1`, the Potency entry was “inactive”.

Turning to `O=C(NCC(c1ccco1)S(=O)(=O)c1cccs1)c1ccc(F)cc1` (stereo not drawn), the Potency entry is “inactive”.

`COc1ccccc1C1C(C(=O)N2CCCCC2)=C(C)Nc2nc3ccccc3n21` (stereo not drawn): the Potency entry is “inactive”.

For the compound `COc1cccc(C(c2c(O)cc(C)n(Cc3ccco3)c2=O)N2CCN(c3ccccc3)CC2)c1` (stereo not drawn), the Potency entry is “inactive”.

Take `COc1ccc(CCNC(=O)c2cc(=O)c3c(C)cc(C)cc3o2)cc1OC`: the Potency result is “inactive”.

As to `CC1CCN(C(=O)c2ccc(S(=O)(=O)Cc3cc(F)ccc3F)c([N+](=O)[O-])c2)CC1`, the Potency is 11.2 µM (active).

Turning to `Cc1ccc(N2CCN(c3ccc([N+](=O)[O-])cn3)CC2)c(C)c1`, the Potency entry was “inactive”.

`COc1ccc(S(=O)(=O)N2CCN(C(=S)NCC3CCCO3)CC2)cc1OC` (stereo not drawn): the Potency entry is “inactive”.

Regarding `Nc1cccc(-c2cncc(N3CCN(Cc4ccccn4)CC3)n2)c1`, the Potency result is “inactive”.
